Experimental data: publication PMC7862700, “An all-to-all approach to the identification of sequence-specific readers for epigenetic DNA modifications on cytosine”

Legend:
Assay in all cases: DAPPL (digital affinity profiling via proximity ligation, sequencing); 10 mM Tris-HCl pH 7.5, 50 mM NaCl, 1 mM DTT, 4% glycerol, room temperature, 30 min; GST-TFs on glutathione beads, 16-mer random dsDNA library, 0.1% formaldehyde crosslink after washing; high values mean tight binding
FEV = molecular target: T1, FEV (Homo sapiens, UniProt Q99581 1-238); conditions: protein: recombinant; tags: N-terminal GST; dsDNA, one strand shown
T1 sequence: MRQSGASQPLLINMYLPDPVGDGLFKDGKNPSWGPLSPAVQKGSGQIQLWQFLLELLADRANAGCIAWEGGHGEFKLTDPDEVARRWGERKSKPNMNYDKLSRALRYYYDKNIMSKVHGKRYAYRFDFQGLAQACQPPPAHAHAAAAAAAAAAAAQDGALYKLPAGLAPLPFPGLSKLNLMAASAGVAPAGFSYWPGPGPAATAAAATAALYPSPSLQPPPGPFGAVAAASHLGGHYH
Method in brief: (§1)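 In yeast, human transcription factors were expressed with a GST fusion, then pulled down on glutathione beads and given DNA barcodes. Pooled with a tag-only sample, they were exposed to 200 nmole of a 16-mer random double-stranded DNA library (Tris/NaCl/DTT/glycerol buffer, room temperature, 30 min), washed, crosslinked with 0.1% formaldehyde, proximity-ligated using BsaI/T4 ligase for 1 h at 37 °C, PCR-amplified and read on an Illumina NextSeq500. Each hexamer's frequency of reads for a factor, divided by the matching frequency for the tag-only sample, gives the binding signal.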

ETV5 = ETV5 (Homo sapiens, UniProt P41161 1-510); conditions: protein: recombinant; tags: N-terminal GST; dsDNA, one strand shown
Method in brief: as §1

HSF1 = HSF1 (Homo sapiens, UniProt Q00613 1-529); conditions: protein: recombinant; tags: N-terminal GST; chain copies: 3; dsDNA, one strand shown
Method in brief: as §1

SPIC = molecular target: T2, SPIC (Homo sapiens, UniProt Q8N5J4 1-248); conditions: protein: recombinant; tags: N-terminal GST; dsDNA, one strand shown
T2 sequence: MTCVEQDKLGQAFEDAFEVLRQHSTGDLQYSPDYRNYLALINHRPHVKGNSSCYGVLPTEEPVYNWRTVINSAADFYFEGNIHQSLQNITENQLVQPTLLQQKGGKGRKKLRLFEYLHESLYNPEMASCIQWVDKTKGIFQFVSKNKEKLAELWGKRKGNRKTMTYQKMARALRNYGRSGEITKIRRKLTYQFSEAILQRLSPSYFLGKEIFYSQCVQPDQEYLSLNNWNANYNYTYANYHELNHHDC
Method in brief: as §1

ELF4 = ELF4 (Homo sapiens, UniProt Q99607 1-663); conditions: protein: recombinant; tags: N-terminal GST; dsDNA, one strand shown
Method in brief: as §1

ELK4 = molecular target: T3, ELK4 (Homo sapiens, UniProt P28324-2 1-405); conditions: protein: recombinant; tags: N-terminal GST; dsDNA, one strand shown
T3 sequence: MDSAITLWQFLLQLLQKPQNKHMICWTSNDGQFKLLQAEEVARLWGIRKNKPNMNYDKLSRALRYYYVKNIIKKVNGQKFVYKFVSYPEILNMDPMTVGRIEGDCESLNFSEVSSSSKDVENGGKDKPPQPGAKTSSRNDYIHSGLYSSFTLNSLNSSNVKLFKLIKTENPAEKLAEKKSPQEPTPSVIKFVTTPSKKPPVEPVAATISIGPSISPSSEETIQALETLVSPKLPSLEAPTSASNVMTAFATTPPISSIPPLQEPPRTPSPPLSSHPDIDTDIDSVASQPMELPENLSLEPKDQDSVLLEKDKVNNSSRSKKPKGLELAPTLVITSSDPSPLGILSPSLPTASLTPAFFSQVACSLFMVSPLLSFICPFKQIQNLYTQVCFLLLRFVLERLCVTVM
Method in brief: as §1

ETV2 = molecular target: T4, ETV2 (Homo sapiens, UniProt O00321 1-342); conditions: protein: recombinant; tags: N-terminal GST; dsDNA, one strand shown
T4 sequence: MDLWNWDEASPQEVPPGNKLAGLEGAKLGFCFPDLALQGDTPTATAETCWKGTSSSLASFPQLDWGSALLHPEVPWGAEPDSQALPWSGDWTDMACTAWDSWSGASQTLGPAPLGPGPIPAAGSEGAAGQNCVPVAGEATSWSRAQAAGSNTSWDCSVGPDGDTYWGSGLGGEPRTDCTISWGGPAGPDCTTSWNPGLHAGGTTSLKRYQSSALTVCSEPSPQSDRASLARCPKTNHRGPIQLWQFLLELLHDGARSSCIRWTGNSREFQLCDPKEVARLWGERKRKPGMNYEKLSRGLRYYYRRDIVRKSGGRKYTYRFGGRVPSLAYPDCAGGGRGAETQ
Method in brief: as §1

ELF3 = molecular target: T5, ELF3 (Homo sapiens, UniProt P78545 1-371); conditions: protein: recombinant; tags: N-terminal GST; dsDNA, one strand shown
T5 sequence: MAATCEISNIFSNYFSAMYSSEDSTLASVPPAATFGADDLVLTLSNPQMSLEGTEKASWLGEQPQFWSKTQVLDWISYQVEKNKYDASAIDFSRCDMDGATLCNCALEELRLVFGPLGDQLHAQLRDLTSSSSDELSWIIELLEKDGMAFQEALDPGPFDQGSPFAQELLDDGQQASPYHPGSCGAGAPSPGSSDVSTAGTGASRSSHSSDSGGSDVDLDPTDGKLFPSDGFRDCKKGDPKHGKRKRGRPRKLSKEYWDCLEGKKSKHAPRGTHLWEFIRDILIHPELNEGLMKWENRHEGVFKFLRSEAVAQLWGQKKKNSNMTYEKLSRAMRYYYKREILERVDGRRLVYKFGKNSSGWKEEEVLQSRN
Method in brief: as §1

CRX = CRX (Homo sapiens, UniProt O43186 1-299); conditions: protein: recombinant; tags: N-terminal GST; dsDNA, one strand shown
Method in brief: as §1

ETV1 = ETV1 (Homo sapiens, UniProt P50549 1-477); conditions: protein: recombinant; tags: N-terminal GST; dsDNA, one strand shown
Method in brief: as §1

ERF = molecular target: T6, ERF (Homo sapiens, UniProt P50548 1-548); conditions: protein: recombinant; tags: N-terminal GST; dsDNA, one strand shown
T6 sequence: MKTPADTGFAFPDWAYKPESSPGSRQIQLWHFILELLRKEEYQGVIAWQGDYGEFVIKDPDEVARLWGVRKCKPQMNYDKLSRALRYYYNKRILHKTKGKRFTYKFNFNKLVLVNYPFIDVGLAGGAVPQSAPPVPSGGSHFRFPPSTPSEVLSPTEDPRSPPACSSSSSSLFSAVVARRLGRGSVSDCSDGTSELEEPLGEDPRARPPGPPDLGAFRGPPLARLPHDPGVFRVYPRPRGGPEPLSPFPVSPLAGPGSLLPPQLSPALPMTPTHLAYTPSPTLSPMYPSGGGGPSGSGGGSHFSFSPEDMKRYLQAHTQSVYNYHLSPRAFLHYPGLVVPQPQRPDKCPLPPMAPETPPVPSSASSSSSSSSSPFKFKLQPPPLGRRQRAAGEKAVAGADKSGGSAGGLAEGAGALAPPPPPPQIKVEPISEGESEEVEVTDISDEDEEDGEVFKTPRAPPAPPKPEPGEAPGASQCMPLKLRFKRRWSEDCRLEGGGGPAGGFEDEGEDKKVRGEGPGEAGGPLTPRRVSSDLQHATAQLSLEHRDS
Method in brief: as §1

ETV3L = molecular target: T7, ETV3L (Homo sapiens, UniProt Q6ZN32 1-361); conditions: protein: recombinant; tags: N-terminal GST; dsDNA, one strand shown
T7 sequence: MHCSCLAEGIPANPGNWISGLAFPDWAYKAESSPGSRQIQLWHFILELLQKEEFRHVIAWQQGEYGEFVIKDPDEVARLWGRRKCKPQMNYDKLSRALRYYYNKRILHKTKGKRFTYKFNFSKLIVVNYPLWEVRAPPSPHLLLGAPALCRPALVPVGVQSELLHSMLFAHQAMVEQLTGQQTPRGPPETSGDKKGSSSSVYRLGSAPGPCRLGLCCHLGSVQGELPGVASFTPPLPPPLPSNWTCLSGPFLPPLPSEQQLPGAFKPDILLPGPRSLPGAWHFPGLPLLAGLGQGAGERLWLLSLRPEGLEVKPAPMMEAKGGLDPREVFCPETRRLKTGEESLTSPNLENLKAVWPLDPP
Method in brief: as §1

ETS2 = molecular target: T8, ETS2 (Homo sapiens, UniProt P15036 1-469); conditions: protein: recombinant; tags: N-terminal GST; dsDNA, one strand shown
T8 sequence: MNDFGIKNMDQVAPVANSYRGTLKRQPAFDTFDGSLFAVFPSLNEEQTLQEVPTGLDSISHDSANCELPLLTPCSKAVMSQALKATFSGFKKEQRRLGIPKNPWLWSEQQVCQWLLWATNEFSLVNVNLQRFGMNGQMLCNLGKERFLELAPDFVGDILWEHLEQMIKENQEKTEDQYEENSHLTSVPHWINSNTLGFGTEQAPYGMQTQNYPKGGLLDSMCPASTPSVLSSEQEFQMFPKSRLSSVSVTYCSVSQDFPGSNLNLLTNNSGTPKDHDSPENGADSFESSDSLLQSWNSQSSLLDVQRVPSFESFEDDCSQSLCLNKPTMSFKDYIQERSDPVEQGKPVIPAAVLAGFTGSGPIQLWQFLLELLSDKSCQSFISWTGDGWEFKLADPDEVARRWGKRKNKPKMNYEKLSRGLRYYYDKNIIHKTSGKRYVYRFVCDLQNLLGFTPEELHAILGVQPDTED
Method in brief: as §1

SPDEF = molecular target: T9, SPDEF (Homo sapiens, UniProt O95238 1-335); conditions: protein: recombinant; tags: N-terminal GST; dsDNA, one strand shown
T9 sequence: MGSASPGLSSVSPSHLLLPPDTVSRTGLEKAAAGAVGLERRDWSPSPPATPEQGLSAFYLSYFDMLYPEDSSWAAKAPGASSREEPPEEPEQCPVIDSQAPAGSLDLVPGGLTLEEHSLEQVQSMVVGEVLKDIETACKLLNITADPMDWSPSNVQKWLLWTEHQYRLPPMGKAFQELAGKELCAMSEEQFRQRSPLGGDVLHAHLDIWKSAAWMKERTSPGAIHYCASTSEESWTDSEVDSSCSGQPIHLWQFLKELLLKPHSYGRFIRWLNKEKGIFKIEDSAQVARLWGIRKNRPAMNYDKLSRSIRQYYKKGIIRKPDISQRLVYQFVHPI
Method in brief: as §1

ETV7 = molecular target: T10, ETV7 (Homo sapiens, UniProt Q9Y603 1-341); conditions: protein: recombinant; tags: N-terminal GST; dsDNA, one strand shown
T10 sequence: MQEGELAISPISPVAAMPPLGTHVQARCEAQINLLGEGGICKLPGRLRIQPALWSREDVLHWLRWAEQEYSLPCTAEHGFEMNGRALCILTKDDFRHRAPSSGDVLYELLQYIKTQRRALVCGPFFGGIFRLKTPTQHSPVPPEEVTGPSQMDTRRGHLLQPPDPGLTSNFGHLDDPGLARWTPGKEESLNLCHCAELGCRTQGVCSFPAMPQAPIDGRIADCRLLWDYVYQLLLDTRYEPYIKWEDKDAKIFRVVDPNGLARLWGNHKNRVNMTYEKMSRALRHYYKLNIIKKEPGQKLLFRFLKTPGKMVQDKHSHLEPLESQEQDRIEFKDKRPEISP
Method in brief: as §1

ELF5 = molecular target: T11, ELF5 (Homo sapiens, UniProt Q9UKW6-2 1-255); conditions: protein: recombinant; tags: N-terminal GST; dsDNA, one strand shown
T11 sequence: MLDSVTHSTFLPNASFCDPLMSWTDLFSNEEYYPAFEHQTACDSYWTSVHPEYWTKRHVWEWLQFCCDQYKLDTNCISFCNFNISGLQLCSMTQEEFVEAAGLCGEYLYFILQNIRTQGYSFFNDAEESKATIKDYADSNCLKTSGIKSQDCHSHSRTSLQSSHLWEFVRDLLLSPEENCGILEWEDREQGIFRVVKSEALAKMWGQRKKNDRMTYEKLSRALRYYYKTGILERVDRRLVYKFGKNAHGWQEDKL
Method in brief: as §1

ETV3 = molecular target: T12, ETV3 (Homo sapiens, UniProt P41162-2 1-143); conditions: protein: recombinant; tags: N-terminal GST; dsDNA, one strand shown
T12 sequence: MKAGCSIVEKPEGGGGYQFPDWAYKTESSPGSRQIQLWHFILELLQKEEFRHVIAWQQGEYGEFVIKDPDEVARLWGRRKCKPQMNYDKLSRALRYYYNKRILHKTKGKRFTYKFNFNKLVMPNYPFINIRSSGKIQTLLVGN
Method in brief: as §1

ETV6 = ETV6 (Homo sapiens, UniProt P41212 1-452); conditions: protein: recombinant; tags: N-terminal GST; dsDNA, one strand shown
Method in brief: as §1

Sequence of ETV5 (P41161 whole entry): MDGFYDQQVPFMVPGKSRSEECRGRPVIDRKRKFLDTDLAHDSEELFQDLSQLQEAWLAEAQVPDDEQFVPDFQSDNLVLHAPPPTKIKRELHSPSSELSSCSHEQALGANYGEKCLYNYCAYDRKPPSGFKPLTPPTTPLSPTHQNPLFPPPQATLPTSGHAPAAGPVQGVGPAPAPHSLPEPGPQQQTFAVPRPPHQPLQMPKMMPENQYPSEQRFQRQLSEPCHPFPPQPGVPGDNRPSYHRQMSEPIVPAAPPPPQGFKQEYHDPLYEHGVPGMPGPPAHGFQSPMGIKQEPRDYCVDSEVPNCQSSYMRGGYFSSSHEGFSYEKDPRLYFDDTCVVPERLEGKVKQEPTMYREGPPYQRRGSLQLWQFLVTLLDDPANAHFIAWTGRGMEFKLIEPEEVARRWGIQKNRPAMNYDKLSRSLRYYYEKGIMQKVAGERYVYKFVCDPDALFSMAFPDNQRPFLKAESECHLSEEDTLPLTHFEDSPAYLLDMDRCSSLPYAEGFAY
Sequence of ETV6 (P41212 whole entry): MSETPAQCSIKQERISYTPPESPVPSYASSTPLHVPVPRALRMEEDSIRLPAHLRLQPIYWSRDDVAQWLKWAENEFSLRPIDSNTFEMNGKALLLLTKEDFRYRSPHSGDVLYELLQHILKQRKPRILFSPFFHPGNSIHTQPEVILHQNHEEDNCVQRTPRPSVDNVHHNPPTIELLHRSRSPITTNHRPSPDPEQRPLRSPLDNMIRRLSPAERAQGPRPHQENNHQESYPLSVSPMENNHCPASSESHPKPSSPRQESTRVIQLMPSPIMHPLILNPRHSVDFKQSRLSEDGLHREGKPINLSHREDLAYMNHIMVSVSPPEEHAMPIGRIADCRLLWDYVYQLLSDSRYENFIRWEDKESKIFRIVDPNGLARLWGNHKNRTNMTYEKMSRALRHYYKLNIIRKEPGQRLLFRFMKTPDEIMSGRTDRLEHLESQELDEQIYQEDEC
Sequence of HSF1 (Q00613 whole entry): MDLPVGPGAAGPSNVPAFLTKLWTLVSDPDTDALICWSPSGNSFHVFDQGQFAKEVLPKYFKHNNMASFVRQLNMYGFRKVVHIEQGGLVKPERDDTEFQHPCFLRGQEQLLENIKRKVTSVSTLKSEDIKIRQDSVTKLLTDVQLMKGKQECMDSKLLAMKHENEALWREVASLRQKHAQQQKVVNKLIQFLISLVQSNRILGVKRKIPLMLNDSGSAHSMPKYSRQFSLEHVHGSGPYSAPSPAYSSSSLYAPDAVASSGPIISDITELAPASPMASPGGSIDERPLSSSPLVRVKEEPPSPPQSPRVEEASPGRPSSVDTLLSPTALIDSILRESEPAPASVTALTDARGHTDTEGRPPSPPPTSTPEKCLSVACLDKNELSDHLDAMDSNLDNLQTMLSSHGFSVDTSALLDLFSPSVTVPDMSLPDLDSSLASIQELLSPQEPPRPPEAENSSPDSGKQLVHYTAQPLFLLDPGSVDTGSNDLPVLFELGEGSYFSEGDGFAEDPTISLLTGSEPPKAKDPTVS
Sequence of ETV1 (P50549 whole entry): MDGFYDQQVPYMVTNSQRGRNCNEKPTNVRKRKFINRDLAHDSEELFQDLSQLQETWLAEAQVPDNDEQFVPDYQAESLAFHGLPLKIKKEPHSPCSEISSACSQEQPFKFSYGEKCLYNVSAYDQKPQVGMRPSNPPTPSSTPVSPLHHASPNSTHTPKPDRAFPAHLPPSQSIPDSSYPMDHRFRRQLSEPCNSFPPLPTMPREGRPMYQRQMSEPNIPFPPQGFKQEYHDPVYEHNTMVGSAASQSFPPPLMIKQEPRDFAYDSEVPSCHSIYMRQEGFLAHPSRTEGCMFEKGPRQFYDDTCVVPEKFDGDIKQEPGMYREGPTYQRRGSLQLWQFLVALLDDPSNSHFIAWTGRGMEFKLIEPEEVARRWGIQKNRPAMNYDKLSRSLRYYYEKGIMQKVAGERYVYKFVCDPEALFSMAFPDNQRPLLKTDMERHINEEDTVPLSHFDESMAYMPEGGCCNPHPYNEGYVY
Sequence of CRX (O43186 whole entry): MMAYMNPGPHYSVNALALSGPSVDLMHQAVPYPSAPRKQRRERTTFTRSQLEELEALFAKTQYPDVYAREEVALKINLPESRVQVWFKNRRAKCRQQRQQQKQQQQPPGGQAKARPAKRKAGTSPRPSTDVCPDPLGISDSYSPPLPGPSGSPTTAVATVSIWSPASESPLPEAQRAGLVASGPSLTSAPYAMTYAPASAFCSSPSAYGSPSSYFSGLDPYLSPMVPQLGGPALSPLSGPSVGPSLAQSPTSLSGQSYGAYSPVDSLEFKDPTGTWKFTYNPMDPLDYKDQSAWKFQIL
Sequence of ELF4 (Q99607 whole entry): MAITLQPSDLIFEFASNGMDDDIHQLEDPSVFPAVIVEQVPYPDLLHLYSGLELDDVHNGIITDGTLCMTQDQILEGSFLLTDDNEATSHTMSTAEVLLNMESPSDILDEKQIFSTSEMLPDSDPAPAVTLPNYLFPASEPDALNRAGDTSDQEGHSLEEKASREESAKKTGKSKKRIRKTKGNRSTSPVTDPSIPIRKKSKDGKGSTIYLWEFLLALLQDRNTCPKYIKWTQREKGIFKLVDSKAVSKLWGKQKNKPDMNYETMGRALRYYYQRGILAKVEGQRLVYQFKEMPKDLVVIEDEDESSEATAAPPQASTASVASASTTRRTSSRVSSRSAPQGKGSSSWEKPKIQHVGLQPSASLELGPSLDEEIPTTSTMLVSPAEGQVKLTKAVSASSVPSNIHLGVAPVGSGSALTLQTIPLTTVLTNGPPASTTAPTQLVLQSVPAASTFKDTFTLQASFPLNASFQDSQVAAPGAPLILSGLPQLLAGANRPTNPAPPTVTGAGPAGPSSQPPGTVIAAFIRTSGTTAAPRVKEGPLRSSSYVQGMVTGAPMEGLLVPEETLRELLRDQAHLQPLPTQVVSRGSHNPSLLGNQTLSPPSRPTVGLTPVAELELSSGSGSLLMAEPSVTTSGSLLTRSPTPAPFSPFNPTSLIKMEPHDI

For TGTCCT, the binding signal (FEV) was 1.45 fold enrichment (6-mer frequency, TF over GST control), the binding signal (ETV5) was 1.56 fold enrichment (6-mer frequency, TF over GST control) and the binding signal (HSF1) was 1.06 fold enrichment (6-mer frequency, TF over GST control). The binding signal (SPIC) was 1.53 fold enrichment (6-mer frequency, TF over GST control), the binding signal (ELF4) was 1.4 fold enrichment (6-mer frequency, TF over GST control) and the binding signal (ELK4) was 1.28 fold enrichment (6-mer frequency, TF over GST control). For the same sequence, the binding signal (ETV2) was 1.67 fold enrichment (6-mer frequency, TF over GST control), the binding signal (ELF3) was 1.46 fold enrichment (6-mer frequency, TF over GST control) and the binding signal (CRX) was 1.12 fold enrichment (6-mer frequency, TF over GST control). The binding signal (ETV1) was 1.55 fold enrichment (6-mer frequency, TF over GST control), the binding signal (ERF) was 1.5 fold enrichment (6-mer frequency, TF over GST control) and the binding signal (ETV3L) was 1.58 fold enrichment (6-mer frequency, TF over GST control). The binding signal (ETS2) was 1.47 fold enrichment (6-mer frequency, TF over GST control), the binding signal (SPDEF) was 1.79 fold enrichment (6-mer frequency, TF over GST control) and the binding signal (ETV7) was 1.4 fold enrichment (6-mer frequency, TF over GST control). For the same sequence, the binding signal (ELF5) was 1.7 fold enrichment (6-mer frequency, TF over GST control), the binding signal (ETV3) was 1.47 fold enrichment (6-mer frequency, TF over GST control) and the binding signal (ETV6) was 1.25 fold enrichment (6-mer frequency, TF over GST control).
